Experimental data as given in PubChem BioAssay (NCI).
This is part of a sample that, as a whole, favours compounds with a hit. Of some 83,000 tested, about 20% had one in any assay.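 Assay: single dose, 48 h. Readout: percent growth (0 = no net growth; negative = cell death). Active: <10.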 A number with no mark means an inactive call. Activity calls are given as the source filed them.

Columns and labels:
Test in all cases: NCI-60 one-dose screen, 48 h (100 = growth as untreated, 0 = no growth, -100 = all killed)
Details in all cases: 10 µM unless noted
[1] = tested on: DU-145 prostate
[2] = tested on: K-562 leukemia
[3] = tested on: MALME-3M melanoma
[4] = tested on: MDA-MB-231 breast
[5] = tested on: RXF 393 renal
[6] = tested on: SF-268 CNS
[7] = tested on: SF-295 CNS
[8] = tested on: SF-539 CNS
[9] = tested on: UACC-257 melanoma
[10] = tested on: M14 melanoma

| Structure (SMILES) | growth [1] [%] | growth [2] | growth [3] | growth [4] | growth [5] | growth [6] [%] | growth [7] | growth [8] | growth [9] [%] | growth [10] [%] |
| --- | --- | --- | --- | --- | --- | --- | --- | --- | --- | --- |
| O=C(NC1CCN(Cc2ccccc2)CC1)c1cc(-c2cccnc2)nc2ccc(Cl)cc12 | 87.5 | 2.45% (active) | 74% | 58.8% | 82.1% | 100 | 67.6% | 63.9% | 83.2 | – |
| COc1ccc(-c2cc(C#N)c(NNC(C)=O)[nH]2)cc1 | 123 | 47.5% | 106% | 106% | 118% | 122 | 101% | 112% | 108 | – |
| O=C(/C=C\c1ccccc1Cl)c1ccccc1 | 101 | 102% | 98.9% | 91.7% | 89.7% | 93.4 | 75.2% | 103% | 119 | – |
| COCn1c(C(=O)OC)cc2oc(/C=C3/SC(=S)N(N)C3=O)cc21 | 94.1 | 63.7% | 45.8% | 110% | 27.6% | 73.1 | 82.3% | 90.3% | 113 | – |
| COc1ccc(-n2nnnc2-c2cn[nH]c2C(F)(F)F)cc1 | 101 | 87.2% | 107% | 83.4% | -6.74% (active) | 109 | 88.3% | 89.6% | 93.7 | – |
| Cc1ccnc2c(NC(C)CCCN)cc(O)c(O)c12 (stereo not drawn) | 80.3 | 80.3% | 123% | 75.2% | 96.2% | 108 | 104% | 79.8% | 97.2 | – |
| Cc1ccc2c(O)c(O)cc(NC(C)CCCN)c2n1 (stereo not drawn) | 74.5 | 42.1% | 81.6% | 57.2% | 93.3% | 92.2 | 90.6% | 14.6% | 98.4 | – |
| CCC(CCCN1C(=O)c2ccccc2C1=O)Nc1cc(OC)cc2c(C)ccnc12 (stereo not drawn) | 86.7 | 72.4% | 111% | 81.1% | -10.2% (active) | 113 | 93.3% | 76.5% | 88.6 | – |
| COC(=O)/C(Br)=C/c1c[nH]c2ccc(Br)cc12 | 104 | 74.7% | 95.2% | 80.9% | 32.6% | 97.7 | 64% | 95% | 88 | – |
| COC1=CC(c2ccc[nH]2)=N/C1=C\c1[nH]c(C)c(C(=O)CCCCC(=O)NC(C)(C)C)c1C | 51.5 | 53.5% | 48.7% | -19.2% (active) | -47.1% (active) | 60.2 | 24% | 63.1% | 75.7 | – |
| COc1ccc(-c2nc(SCC(C)C)nc(Nc3ccc([N+](=O)[O-])cc3)c2C#N)cc1 | 107 | 93% | 98% | 94.6% | 107% | 93.2 | 84.3% | 99.8% | 85.2 | – |
| CCCOC(=O)c1c(C)n(C)c2scc[n+]12 | 77.8 | 65% | 92.5% | 80.1% | 67.8% | 89.3 | 54.1% | 81.1% | 78.8 | – |
| O=C1NCCN1/N=C/c1c(Cl)nc2n1CCS2 | 85.8 | 87.3% | 91.7% | 130% | 150% | 113 | 111% | 94.9% | 105 | – |
| COc1ccc(NC(=O)/C=C(C)/C=C/C=C(C)/C=C/C2=C(C)CCCC2(C)C)cc1 | 101 | 46.7% | 68.1% | 38.3% | 79.4% | 81.4 | 80% | 32.8% | 87.4 | – |
| CC(=O)NNC(=O)c1sc(NC(C)=O)nc1C | 113 | 61.4% | 168% | 100% | 112% | 93.2 | 106% | 97.8% | 105 | 115 |
| CC(=O)N1CCN(CCNC(=O)n2cc(-c3ccncc3)c(-c3ccc(O)c(Cl)c3)n2)CC1 | 105 | 91.8% | 90.6% | 107% | 120% | 107 | 130% | 101% | 103 | – |
| Oc1ccc(N=Nc2ccc(N=Nc3ccccc3)cc2)cc1 | 49.3 | -7.03% (active) | 111% | 54.7% | 98.2% | 36.9 | 8.6% (active) | 2.09% (active) | 53 | – |
| COc1cc(-c2nn(-c3ccc(NC(=O)c4cc(Cl)cc(Cl)c4)cc3)cc2-c2ccncc2)ccc1Cl | 96.9 | 23.4% | 104% | 80.9% | -17.1% (active) | 76.9 | -1.01% (active) | 60.2% | 102 | – |
| CCCC(CCC)Oc1ccc(CCCC2=C(O)c3ccccc3C(=O)C2=O)cc1 | 33.4 | 23% | 57% | 54.6% | 58.7% | 45.3 | 28.2% | 23.1% | 40.5 | – |
| COC(=O)C1CC(=O)N(C(=O)Nc2ccc(Cl)cc2Cl)C1 (stereo not drawn) | 114 | 92.8% | 108% | 95.3% | 120% | 101 | 96.7% | 99.6% | 96.6 | – |
| COC1(OC)N=C(N)C2(C#N)C3(C(=O)Nc4ccccc43)C12C#N (stereo not drawn) | 68.2 | 85.3% | -3.2% (active) | 73.6% | 61% | 105 | 96.4% | 61.2% | 100 | – |
| CCCCCCCCCCCCOC(=N)N(C)C | 112 | 96.3% | 88.9% | 104% | 112% | 101 | 98.4% | 99.4% | 92.2 | – |
| COc1cc2c(/C=C3\C(=O)Nc4ccc(Br)cc43)c(Cl)n(C)c2cc1C | 17.5 | 6.73% (active) | 21.9% | 7.42% (active) | -23.9% (active) | 29.6 | 9.82% (active) | 7.51% (active) | 28.8 | – |
| COC(=O)c1ccc2[nH]c(O)c(C(=Nc3ccc(N(C)C(=O)CN4CCN(C)CC4)cc3)c3ccc(N)cc3)c2c1 | 96.8 | 14% | 83.5% | 87.6% | 56.7% | 62.4 | 99.1% | 50.8% | 125 | 88 |
| CC(C)(C)OC(=O)N1C/C(=C\c2ccccc2)C(=O)/C(=C/c2ccccc2)C1 | 112 | 74.8% | 113% | 79.9% | 102% | 81.4 | 99.5% | 104% | 91.4 | – |
| CC[n+]1c(C)ccc2cc(C)ccc21 | 126 | 91.2% | 131% | 91.7% | 111% | 102 | 119% | 110% | 105 | – |
| C/C=C/C/C=C/[C@H](C)C[C@H](O)[C@@H]1C[C@@H]2O[C@H]2/C=C/[C@H](O)[C@@H](O)/C=C/C[C@H](C)CC(=O)O1 | 90.7 | 65.8% | 103% | 90% | 117% | 85.8 | 84.5% | 85.2% | 110 | – |
| NC(=O)CC(NC(=O)COc1ccc(Cl)cc1Cl)C(=O)O (stereo not drawn) | 104 | 103% | 105% | 105% | 108% | 101 | 100% | 111% | 107 | – |
| O=C(N/N=C/c1coc2ccccc2c1=O)c1cc2oc(-c3ccccc3)cc2[nH]1 | 93.8 | 82.6% | -5.98% (active) | 96.8% | 82% | 96.2 | 103% | 89.8% | 118 | – |
| O=C(CCl)NC1c2ccccc2Oc2ccccc21 | 65.5 | 45.6% | 74.1% | 60.7% | 80.1% | 64.4 | 81.2% | 82.4% | 63.6 | 77.8 |
